# Data taken from PubChem BioAssay AID1569 (National Center for Advancing Translational Sciences (NCATS), 2009).
# Inconclusive results are not listed. Calls of active or inactive are those of the source. Calls follow the shape of the dose curve; as a rule, active = well fitted inhibition curve with a large enough effect; inconclusive = small, poorly fitted or top-dose-only effect, or effect the other way, or another doubt; inactive = no such curve, though single readings can be large or run the other way.
# Test: Confirmation Concentration-Response Assay for lipid storage modulators; also: nearly all actives have a fitted effect of over 80% in size;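 as to activity change, negative = inhibition: -100% = full block of lipid deposition by 20 µM Triacsin C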
# Conditions: Drosophila S3 cells, lipid droplet BODIPY/CellTracker ratio, 18-24 h; series mostly up to 46.1 µM; activity change, negative = inhibition: at the top concentration
# Outline: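 Cells at 5,000/well received compound as a titration plus oleic acid (added as 400 uM solution) and were incubated 18–24 h at 24 °C. BODIPY 493/503 lipid signal and CellTracker Red cell count were read by 488-nm laser-scanning cytometry. Activity was normalised to 20 uM Triacsin C.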
# Potency is read from the fitted curve at half-maximal effect.
Compound,Potency,"activity change, negative = inhibition"
COc1ccc(CCNC(=O)Cn2nnc(-c3ccc(N(C)C)cc3)n2)cc1OC,705 nM (active),–
CCc1cccc2cc3c(N)c(C(=O)Nc4ccc(S(=O)(=O)N5CCCC5)cc4)sc3nc12,9960 nM (active),–
COc1ccc(-c2cnc(SCC(=O)Nc3nc(C(C)(C)C)cs3)n2Cc2ccco2)cc1,705 nM (active),–
COc1ccc(N=Nc2nc(-c3ccccc3)c(-c3ccccc3)[nH]2)cc1,2500 nM (active),–
CN(CC1CCCO1)S(=O)(=O)c1ccc(C(=O)Nc2ccc(F)cc2)cc1 (stereo not given),–,20.8% (inactive)
Cc1ccc(-n2ncc3c2CCCC3NC(=O)c2cnccn2)cc1C (stereo not given),141 nM (active),–
COc1ccc(CCNC(=O)[C@H](C)N2C(=O)N3CCc4c([nH]c5ccccc45)[C@@]3(C)C2=O)cc1OC,560 nM (active),–
COc1ccc(CCNC(=O)CCc2ccc(S(=O)(=O)NC(C)C)cc2)cc1OC,–,26% (inactive)
Nc1c(C(=O)Nc2ccc(S(=O)(=O)N3CCCC3)cc2)sc2nc3ccc(OC(F)(F)F)cc3cc12,8880 nM (active),–
CC(C)N1CCc2c(sc(NC(=O)c3ccc(S(=O)(=O)N4CCCCC4C)cc3)c2C(N)=O)C1 (stereo not given),–,-14.3% (inactive)
COc1ccc(CCCc2nnc(SCC(=O)Nc3nc(C)cs3)n2C)cc1C,1410 nM (active),–
CCOc1ccc(CCNC(=O)COC(=O)c2ccc(S(C)(=O)=O)cc2)cc1OCC,–,-7.33% (inactive)
COc1ccc(CCNC(=O)CCCCCNc2nc(=S)[nH]c3ccccc23)cc1OC,2500 nM (active),–
COc1ccc(NC(=O)NC2(C(=O)N3CCN(C)CC3)CCCCC2)cc1,–,22.7% (inactive)
Cc1cc(C(=O)O[C@H]2[C@H](C)NS(=O)(=O)[C@H]3C[C@@H]4C=C[C@]23O4)cc([N+](=O)[O-])c1,–,15% (inactive)
CCN(CC)S(=O)(=O)c1cccc(NC(=O)CNc2cccc(S(=O)(=O)N3CCCC3)c2)c1,1990 nM (active),–
O=S(=O)(c1ccccc1C(F)(F)F)N1CCC(n2cnc3ccccc32)CC1,996 nM (active),–
COC(=O)c1ccc(C(=O)NC2CCCc3c2cnn3-c2ccccc2F)nc1 (stereo not given),177 nM (active),–
COc1ccc(CCNC(=O)CCCn2nc(C)n3ccnc3c2=O)cc1OC,–,6% (inactive)
CCOc1ccc(CCNC(=O)COC(=O)c2c(C)nn(-c3ccccc3)c2C)cc1OCC,1580 nM (active),–
